Records with an inconclusive call do not appear. Activity calls are given as the source filed them. Rule for the calls: active = hit-call score of the fitted dose curve at least 0.9, where 1 is the maximum; inconclusive = response in the unintended direction; inactive = score below 0.9.
Read-out: ABC Transporter (ABCB11), ABCB11 (gene 8647)
Test: CLD_ABCB11_48hr: CellzDirect (CLD) Gene Expression Assay for ABC Transporter (ABCB11) at 48 hours (AID 2283697)
Protocol: CLD_48hr is a cell-based, multiplexed-readout assay that uses hepatocyte, a human liver primary cell, with measurements taken at 48 hours after chemical dosing in a 96-well plate.CLD_ABCB11_48hr is one of 16 assay component(s) measured or calculated from the CLD_48hr assay. It is designed to make measurements of mRNA induction, a form of inducible reporter, as detected with chemiluminescence signals by Quantitative Nuclease Protection Assay (qNPA) technology.Data from the assay component CLD_ABCB11_48hr was analyzed at the endpoint, CLD_ABCB11_48hr, in the positive analysis fitting direction relative to DMSO as the negative control and baseline of activity. Using a type of inducible reporter, gain-of-signal activity can be used to understand changes in the reporter gene as they relate to the gene ABCB11. Furthermore, this assay endpoint can be referred to as a primary readout. To generalize the intended target to other relatable targets, this assay endpoint is annotated to the transporter intended target family, where subfamily is ABC transporter.
Human hepatocyte cultures were treated daily for two consecutive days with fresh dosing solutions containing appropriate concentrations of the 320 ToxCast chemicals (chemical identities were blinded to CellzDirect and other ToxCast collaborators), vehicle control (0.2% DMSO), and positive control inducers as summarized in Table 1. Due to the large number of treatment groups and chemicals examined, the ToxCast chemicals were divided into two groups (spanning two independent cultures of hepatocytes from separate donor preparations (Hu778: ToxCast plates 1 and 2; Hu776: ToxCast plates 3 and 4). Each preparation of human hepatocyte cultures was treated with respective vehicle control, medium only control, set of six positive controls/reference chemicals for the five hepatic receptor pathways, and a subset of eight of the ToxCast chemicals (indoxacarb, pyrithiobac-sodium, norflurazon, cyhalofop-butyl, methomyl, thiram, acetochlor, and propiconazole). These replicate data, coupled with internal replicates designed within the blinded ToxCast chemical library, provided additional data to evaluate interindividual differences between hepatocyte preparations and their potential impact on chemical profiles.Cell morphology and integrity were evaluated using phase-contrast microscopy as an indicator of hepatocyte cell health (Tyson & Green, 1987). Cultures for each treatment group (i.e., media, vehicle [0.2% DMSO], positive control inducers [multiple concentrations], and the ToxCast chemicals [multiple concentrations]) were observed and cell morphology was assessed relative to vehicle control cultures at each harvest time point (0, 6, 24, or 48 h). […] Images were evaluated at the conclusion of the study to assess changes in cell integrity and account for the effects of chemical exposure on uncharacteristic changes in concentration-dependent gene expression profiles. The results from these determinations of apparent cytotoxicity were annotated (yes/no) alongside the corresponding qNPA data for reference.At the conclusion of each treatment period, hepatocyte cultures (96-well) were washed with 1 volume of HBSS, lysed by addition of 25 ul ArrayPlate lysis buffer (HTG, Tucson, AZ), and 70 ul/well of Denaturation Oil, denatured by incubation at 95C for 10 min, and frozen at approximately -70C until analysis by nuclease protection assay (qNPA) (Roberts et al., 2007). For qNPA analysis, cell lysates were thawed at 50C for approximately 30 min, qNPA probes were added, and samples were incubated at 95C for 10 min to begin the detection process by denaturing the target RNA, dissociating the duplexes and secondary structure hybridization. At the conclusion of the hybridization period, S1 nuclease reagent was added to each sample to digest all nonprotected nucleotides at 50C for 60-90 min. […]

Q: Which outcome does the source give for `CCCC(=NOCC)C1=C(O)CC(CC(C)SCC)CC1=O` (stereo not given) here?
A: The outcome was “inactive”.

Q: Which outcome does the source give for `COCC(C)N(C(=O)CCl)c1c(C)csc1C` (stereo not given) here?
A: Its outcome is “inactive”.

Q: For `CCOP(=O)(OCC)Oc1nc(Cl)c(Cl)cc1Cl`, which outcome is on record?
A: Its outcome is “inactive”.

Q: For `C=C(C)CN(CC)c1c([N+](=O)[O-])cc(C(F)(F)F)cc1[N+](=O)[O-]`, which outcome is on record?
A: Its outcome is “inactive”.

Q: How did the outcome turn out when `COc1cc(OC)nc(NC(=O)NS(=O)(=O)c2ncccc2OCC(F)(F)F)n1` was run?
A: Its outcome is “inactive”.

Q: For `CC(C)C1(C)N=C(c2ncccc2C(=O)O)NC1=O` (stereo not given), which outcome is on record?
A: Its outcome is “inactive”.

Q: For `N#CN=C1SCCN1Cc1ccc(Cl)nc1`, which outcome is on record?
A: The outcome was “inactive”.

Q: For `COC(=O)NS(=O)(=O)c1ccc(N)cc1`, which outcome is on record?
A: The outcome was “inactive”.

Q: Which outcome does the source give for `Nc1c(Cl)c(F)nc(OCC(=O)O)c1Cl` here?
A: Its outcome is “inactive”.

Q: For `OC(c1ccc(Cl)cc1)(c1ccc(Cl)cc1)C(Cl)(Cl)Cl`, which outcome is on record?
A: The outcome was “inactive”.

Q: For `CO/N=C(/C1=NOCCO1)c1ccccc1Oc1ncnc(Oc2ccccc2Cl)c1F`, which outcome is on record?
A: Its outcome is “inactive”.

Q: `COCc1cnc(C2=NC(C)(C(C)C)C(=O)N2)c(C(=O)O)c1` (stereo not given) was tested. Which outcome did it give?
A: The outcome was “inactive”.

Q: With `COP(=S)(OC)SCn1nnc2ccccc2c1=O` as the compound, how does the outcome read?
A: Its outcome is “inactive”.

Q: For `O=C1C2CC=CCC2C(=O)N1SC(Cl)(Cl)Cl` (stereo not given), which outcome is on record?
A: Its outcome is “inactive”.

Q: How did the outcome turn out when `CS(=O)(=O)c1ccc(C(=O)C2C(=O)CCCC2=O)c([N+](=O)[O-])c1` was run?
A: Its outcome is “inactive”.

Q: `O=P(O)(O)CCCl` was tested. Which outcome did it give?
A: The outcome was “inactive”.

Q: How did the outcome turn out when `CCNC(=O)NC(=O)C(C#N)=NOC` was run?
A: Its outcome is “inactive”.

Q: For `COP(=O)(OC)O/C(C)=C/C(=O)N(C)C`, which outcome is on record?
A: Its outcome is “inactive”.

Q: For `O=C(O)c1c(Cl)ccc2cc(Cl)cnc12`, which outcome is on record?
A: The outcome was “inactive”.

Q: How did the outcome turn out when `CCOc1nc(C(Cl)(Cl)Cl)ns1` was run?
A: Its outcome is “inactive”.

Q: Which outcome does the source give for `Clc1nc(Cl)nc(Nc2ccccc2Cl)n1` here?
A: Its outcome is “inactive”.

Q: With `COC(=O)NC(=S)Nc1ccccc1NC(=S)NC(=O)OC` as the compound, how does the outcome read?
A: The outcome was “inactive”.

Q: For `Cc1nc(N(C)C)nc(OC(=O)N(C)C)c1C`, which outcome is on record?
A: The outcome was “inactive”.

Q: With `COc1ccc(-c2ccccc2)cc1NNC(=O)OC(C)C` as the compound, how does the outcome read?
A: The outcome was “inactive”.

Q: `O=c1n(Cl)c(=O)n(Cl)c(=O)n1Cl` was tested. Which outcome did it give?
A: The outcome was “inactive”.
